Results taken from PubChem BioAssay AID504766 (The Scripps Research Institute Molecular Screening Center, 2011).
Screen size: about 340,000 compounds; about 3,400 (1%) were called active. For the sample, actives were picked, then their nearest neighbours and some compounds at random. Values without a mark were called inactive.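 How the source made its calls: active means inhibition above the mean over all tested compounds plus 3 SD (cut at about 4.2% in these data); inactive means the rest.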

Target: Nuclear receptor subfamily 0 group B member 1 (Homo sapiens) (UniProt P51843)
Sequence (P51843 207-470 limits assumed): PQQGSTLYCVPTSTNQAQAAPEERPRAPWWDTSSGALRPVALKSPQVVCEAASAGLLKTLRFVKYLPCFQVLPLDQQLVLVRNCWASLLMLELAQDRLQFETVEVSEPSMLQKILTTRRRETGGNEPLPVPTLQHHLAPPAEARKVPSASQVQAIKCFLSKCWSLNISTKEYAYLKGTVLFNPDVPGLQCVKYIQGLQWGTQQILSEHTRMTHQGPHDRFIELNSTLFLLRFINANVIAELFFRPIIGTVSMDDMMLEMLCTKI
Test: relief of DAX1 transcriptional repression – cell-based, HEK293, Gal4-DAX1, luciferase luminescence, primary screen (AID 504766);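 further: 0% = DAX1-transfected cells with DMSO and 100% = empty-vector control cells with DMSO; inhibition shows as a rise in luminescence from relieved DAX1 repression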
Settings: HEK293 Gal4-DAX1 luciferase reporter, at 6.75 µM, active compounds read high

Structure (SMILES) | inhibition
CCn1c(SCC(=O)NC2CCCC2)nnc1-c1ccoc1C | 4.45% (active)
O=[N+]([O-])c1ccc(C=NN=Cc2ccc([N+](=O)[O-])cc2)cc1 | 0.89%
O=C(CN1CCCSc2ccccc21)N1CCN(S(=O)(=O)c2cccc(F)c2)CC1 | -0.31%
CC(=O)c1cccc(NC(=O)C2COc3ccccc3O2)c1 (stereo not drawn) | 2.01%
O=C(NCCCn1ccnc1)c1cc(-c2ccccc2)on1 | 4.72% (active)
O=C(CCN1CCCCC1)Nc1ccc(F)c(F)c1 | 0.27%
CC1CCCC(C)N1C(=O)COC(=O)c1ccccc1C(=O)c1ccccc1 (stereo not drawn) | 1.22%
Cc1ccc(C=O)c([B-](F)(F)F)c1 | -0.38%
O=C(CN1C(=O)NC2(CCCC2)C1=O)NCC1CCCO1 (stereo not drawn) | 10.2% (active)
CN(C)C(CNC(=O)c1cc(Br)c(Br)s1)c1ccco1 (stereo not drawn) | -0.16%
CC(C#N)(NC(=O)CN1CCN(S(=O)(=O)c2cc(C(F)(F)F)ccc2Cl)CC1)C1CC1 (stereo not drawn) | 4.49% (active)
Cn1nc(N)c2ncc(C(Cl)(Cl)Cl)nc21 | 0.87%
C[C@H]1CN([C@@H](C)CO)C(=O)CCCn2cc(nn2)CO[C@@H]1CN(C)C(=O)Nc1ccccc1 | 1.03%
CC1=C(C(=O)N(C)C)CC(CC(=O)NCCc2ccccn2)C(=O)N1CCC1=CCCCC1 (stereo not drawn) | 1.44%
CCn1c(CN2C(=O)CSc3ccccc32)n[nH]c1=S | 7.22% (active)
O=C(N/N=C/c1ccc([N+](=O)[O-])cc1)c1c[nH]c2ccccc12 | 5.39% (active)
Cn1c(=O)n(C)c2cc(/C=N/NC(=O)c3cccc(Br)c3)ccc21 | -2.01%
COc1ccc(/C=C2\SC(=N)N(c3ccc(F)cc3)C2=O)cc1 | -0.7%
O=C(Nc1ccc2c(c1)[C@@H]1C[C@@H](CC(=O)N3CCCCC3)O[C@@H](CO)[C@@H]1O2)NC1CCCCC1 | 0.47%
COc1ccc(OC)c(C(=O)NC2CCCc3c2cnn3-c2cc(C)cc(C)c2)c1 (stereo not drawn) | -1.87%
COCCNC(=O)CSc1nc(N)c(NC(=O)c2ccco2)c(=O)[nH]1 | 0.48%
O=C(NCCCn1ccnc1)c1cc(Br)c(Br)s1 | 2.56%
COc1ccc(C(=O)NC2=NCCS2)c(OC)c1 | 0.9%
CCc1ccccc1NC(=O)CN(c1ccc(OC)cc1OC)S(=O)(=O)c1ccccc1[N+](=O)[O-] | 5.44% (active)

Structure (SMILES) | inhibition
C[C@H]1CN([C@@H](C)CO)C(=O)CCCn2cc(nn2)CO[C@@H]1CN(C)S(=O)(=O)c1cccs1 | -0.09%
CC(C)(C)NC(=O)NCc1ccco1 | 4.44% (active)
N#Cc1c(NC(=O)CCCl)sc2c1CCCCC2 | 1.1%
O=C(OCc1ccccc1)N1CCC2CC1c1ccc(-c3ccc4c(c3)OCO4)cc12 (stereo not drawn) | 0.14%
C[C@H]1CN([C@@H](C)CO)C(=O)CCCn2cc(nn2)CO[C@@H]1CN(C)S(=O)(=O)c1ccc(-n2cccn2)cc1 | 2.41%
COC(=O)c1c(NC(=O)CN(c2ccc(C)c(C)c2)S(C)(=O)=O)sc2c1CCCC2 | 0.52%
CC1(C)CC(=O)C=C(c2ccc(COC(=O)c3cc(F)cc(F)c3)cc2)C1=O | -0.88%
C[C@H](CO)N1C[C@H](C)[C@H](CN(C)C(=O)Nc2ccc3c(c2)OCO3)Oc2ncc(Br)cc2C1=O | 2.47%
CCc1cc(C(=O)N(CC)CC(=O)Nc2c(F)cccc2F)sc1C | 1.94%
O=C(NCCCn1ccnc1)c1ccccc1F | 1.27%
O=C(NCCc1ccco1)c1ccc(OCc2cn3ccccc3n2)cc1 | 0.65%
COC(=O)C1=C(C)N(C)C(C)=C(C(=O)OC)C1c1cccc(Br)c1 | -0.19%
Cn1c(COc2ccc(Cl)cc2)nc2ccccc2c1=O | 0.73%
CCOc1ccc(NC(=O)c2cc(C)nc3ccccc23)cc1 | 0.49%
CC(Sc1nnnn1C)C(=O)NC(=O)NC1CCCCC1 (stereo not drawn) | 4.23% (active)
COc1ccc(-c2ccc(CN3C(C(C)C)C(=O)N(Cc4cn(CC5CCCCC5)nn4)CCS3(=O)=O)cc2)cn1 (stereo not drawn) | -0.57%
C[C@H]1CN([C@@H](C)CO)C(=O)CCCn2nncc2CO[C@@H]1CN(C)Cc1ccc(Oc2ccccc2)cc1 | -1.44%
O[C@@H]1C[C@H](c2ccccc2)N(Cc2cccs2)C[C@H]1n1cc(C2CC2)nn1 | 1.9%
O=C(CSC(=S)N1CCOCC1)c1ccccc1 | -3.24%
NS(=O)(=O)c1ccc(CNC(=O)c2cc(S(=O)(=O)N3CCOCC3)ccc2N2CCCC2)cc1 | -0.73%
COc1ccc(-n2nc(C(=O)NCC(=O)N3CCC(C(N)=O)CC3)c3ccccc3c2=O)cc1OC | 5.14% (active)
COc1cc(NC(=O)CSc2nnc3ccc(-c4ccncc4)nn23)cc(OC)c1 | 0.29%
O=[N+]([O-])c1cccc(/C=N/Nc2ncc(Br)cn2)c1 | 3.56%
NC(=O)C1(Nc2ccc([N+](=O)[O-])cc2)CCCC1 | -1.28%

Structure (SMILES) | inhibition
NC1=CC(=O)C(=O)c2cccnc21 | -3.86%
N#CC1=C(N)Oc2cc(N)ccc2C1c1ccccc1 (stereo not drawn) | 0.38%
C[C@H]1CN([C@@H](C)CO)C(=O)c2cc(-c3cccc(F)c3)cnc2O[C@@H]1CN(C)S(C)(=O)=O | 3.06%
CCN(CC)C(=O)CSc1ncnc2c1cnn2-c1ccccc1 | 0.89%
COc1ccc(Cn2c(=O)cc(C)[nH]c2=S)cc1 | 4.43% (active)
CC(C)(C)NC(=O)c1cc(NC(=O)c2ccco2)cc(NC(=O)c2ccco2)c1 | -1.82%
COc1ccc(-c2cnc3c(c2)C(=O)N([C@H](C)CO)C[C@@H](C)[C@H](CN(C)Cc2ccccc2)O3)cc1 | 1.69%
Cc1ccc(NC(=O)c2ccco2)cc1 | 7.13% (active)
Cc1c(NC(=O)CSCc2ccccc2)cccc1C(=O)O | 0.3%
CC(C)c1cc(C(=O)NC2CCCCCC2)c2ccccc2n1 | -1.68%
CCCc1c(C)nc2scc(-c3ccc(Cl)cc3)n2c1=O | 1.4%
Cc1nc2c(ncn2-c2ccccc2)c(=O)n1NC(=O)CN1CCCC1 | 8.39% (active)
Cc1nc(-c2nnc(SCC(=O)Nc3cc(C(F)(F)F)cc(C(F)(F)F)c3)n2C)cs1 | 6.44% (active)
CC(C)CNS(=O)(=O)c1ccc(C(=O)Nc2ccc3c(c2)OCO3)cc1 | 0.58%
COc1ccc(OCc2cc(C(=O)NCC3(C)COC3)no2)c(Cl)c1 | 0.65%
COCC1CCCCN1C(=O)c1cc(COc2ccc(C)c(C)c2)on1 (stereo not drawn) | 2.51%
CC1=C(C(=O)N2CCOCC2)CC(CC(=O)NCCN2CCOCC2)C(=O)N1CCC1=CCCCC1 (stereo not drawn) | 1.93%
CC(C)c1ccc(C=NNc2ccc([N+](=O)[O-])cn2)cc1 | 4.47% (active)
CCOC(=O)N1CCN(Cc2nc(Cc3cccc(C(F)(F)F)c3)no2)CC1 | 4.88% (active)
COc1c(N2CCN(C(=S)Nc3ccccc3F)C(C)C2)c(F)cc2c(=O)c(C(=O)O)cn(C3CC3)c12 (stereo not drawn) | 4.24% (active)
O=C(OCc1cn([C@H]2C[C@H](c3ccccc3)N(C(=O)c3cccs3)C[C@@H]2O)nn1)c1ccccc1 | -0.83%
Nc1ccc2c(c1)C(O)c1ccc(Cl)cc1-2 (stereo not drawn) | 1.37%
COc1ccc(C(=O)NCC2CCCO2)cc1S(=O)(=O)NCc1ccc(Cl)cc1 (stereo not drawn) | 0%
Cc1csc(NC(=O)CN2CCCCCC2)n1 | 1.37%

Structure (SMILES) | inhibition
Cc1ccc(NC(=O)/C(=C\c2ccccc2)NC(=O)c2ccco2)cc1 | 0.33%
CCN1CCN(CCNC(=O)c2ccc3c(c2)NC(=O)/C(=C\c2cccc(Cl)c2)S3)CC1 | -0.42%
COc1ccc(C(C(=O)NCC2CCCO2)N(C(=O)Cn2nnc3ccccc32)c2ccc(NC(C)=O)cc2)cc1OC (stereo not drawn) | -0.65%
CCOC(=O)c1cc2c(nc1NC(=S)Nc1ccccc1)CC(C)(CC)OC2 (stereo not drawn) | 0.77%
O=Cc1ccc(OCc2cn3ccccc3n2)cc1 | 7.12% (active)
CCOC(=O)c1cc(-c2sc(NC(=O)c3ccccc3)nc2C)n(-c2ccc(Br)cc2)n1 | -0.34%
O=C(NC1CCCC1)c1cc(-c2ccccc2)on1 | 5.49% (active)
O=C(Nc1cccc(F)c1)N1C2CCC1CC(O)(c1cccnc1)C2 (stereo not drawn) | 0.14%
O=C(OCc1ccccc1)N1CCC2CC1c1cc(N3CCN(S(=O)(=O)c4cc(Cl)cc(Cl)c4)CC3)ccc12 (stereo not drawn) | 1.86%
O=S(=O)(c1ccc2c(c1)OCCO2)N1CCc2ccccc21 | 0.28%
Cc1ccnc(SC2CC(=O)N(c3ccccc3)C2=O)n1 (stereo not drawn) | 2.33%
CN1OC[C@@H]2CN(C(=O)c3ccc(-c4ccccc4)cc3)[C@H](c3ccc(-c4cccc(F)c4)cc3)C[C@@H]21 | -0.68%
Cc1cc(C)c2c(=O)n3c(nc2c1)C(CC(C)C)NC(=O)c1cc2ccccc2cc1-3 (stereo not drawn) | 0.81%
CC12C(=O)N(n3cnnc3)C(=O)C1C1C=CC2C1 (stereo not drawn) | 5.77% (active)
COc1ccc(N)cc1NC(=O)CN1CCOCC1 | 1.8%
COc1ccc(-c2noc(CCC(=O)N3CCN(c4cccc(C)c4)CC3)n2)cc1 | 0.39%
CC1CC(=NNC(=O)C2COc3ccccc3O2)CC(C)(C)C1 (stereo not drawn) | 0.05%
Cc1cc2c(c(=O)n1C)C(C(C)C)C(C#N)=C(N)O2 (stereo not drawn) | -0.55%
Cc1ccc(CN(C)C[C@@H]2OCc3cnnn3CCCC(=O)N([C@@H](C)CO)C[C@H]2C)cc1 | 0.34%
CC1CCCCC12NC(=O)N(CC(=O)N1CCN(c3ccccc3)CC1)C2=O (stereo not drawn) | 1.67%
COc1ccc(N2CCN(C(=O)CCc3nc(-c4ccc(C)cc4)no3)CC2)cc1 | -0.22%
